SARS PLP yeast – SARS-CoV PLP inhibition in yeast; S. cerevisiae expressing SARS-CoV PLpro, growth rescue; Potency, µM (top dose mostly 32.9 µM), for the others: top-dose activity, positive = growth rescue, usual class: activators; hit rate 0.19% among 330,000; calls by dose curve; also: potency is read from the fitted curve at half-maximal effect; 0% is about no effect; nearly all actives have a fitted effect of over 55% in size
AmpC no deterg – AmpC beta-lactamase inhibition without detergent; AID 485341; hit rate 0.52% among 330,000; Potency, µM (series often up to 57.1 µM), inactives show at the top dose activity change, negative = inhibition, most hits filed as inhibitors; AmpC nitrocefin hydrolysis, absorbance 480 nm, 0.0001% Triton; P00811;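 also: potency is read from the fitted curve at half-maximal effect; plate controls were no compound for no effect and no enzyme for full effect; nearly all actives have a fitted effect of over 20% in size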
Target sequence (P00811 whole entry, looked up): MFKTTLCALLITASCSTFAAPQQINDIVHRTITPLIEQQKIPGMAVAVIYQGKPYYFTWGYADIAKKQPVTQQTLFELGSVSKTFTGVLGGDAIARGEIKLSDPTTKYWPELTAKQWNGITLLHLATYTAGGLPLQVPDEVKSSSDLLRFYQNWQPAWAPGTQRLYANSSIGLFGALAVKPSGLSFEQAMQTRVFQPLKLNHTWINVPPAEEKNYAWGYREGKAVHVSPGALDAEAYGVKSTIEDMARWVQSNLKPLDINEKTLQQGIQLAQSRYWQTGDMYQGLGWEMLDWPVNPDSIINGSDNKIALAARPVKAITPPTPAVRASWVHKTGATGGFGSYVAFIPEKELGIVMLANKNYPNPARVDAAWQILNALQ
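AmpC (5.3 nM in the dispensed reagent) in 20 mM phosphate pH 7.0 with 0.01% (detergent screen) or 0.0001% Triton X-100 was preincubated with compounds for 15 min at room temperature. Nitrocefin was then added from an 800 uM solution, and hydrolysis was followed at 480 nm.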
Shiga inhibitor – Shiga toxin inhibition; inhibition, % at 38.7 µM; Vero cells, Shiga toxin protein synthesis inhibition reporter; hit rate 9.2% among 290,000; in the data active = inhibition mostly above about 28%, no sharp cut-off; inactive = mostly below about 43%; also: 0% is about no effect
AmpC inh detg – blocks E. coli AmpC beta-lactamase in detergent assay. P00811. Potency, µM (doses to about 114 µM), for inactives: at the top dose activity change, negative = inhibition, actives largely listed as inhibitors. AmpC hydrolysis of nitrocefin, absorbance 480 nm, 0.01% Triton. AID 485294. hit rate 0.041% among 370,000;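 also: potency is read from the fitted curve at half-maximal effect; 0% = no-compound wells and -100% = no-enzyme wells; nearly all actives have a fitted effect of over 25% in size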
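AmpC (5.3 nM in the dispensed reagent) in 20 mM phosphate pH 7.0 with 0.01% (detergent screen) or 0.0001% Triton X-100 was preincubated with compounds for 15 min at room temperature. Nitrocefin was then added from an 800 uM solution, and hydrolysis was followed at 480 nm.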
CHX counter – counter-screen hit for Shiga toxin inhibitors, cycloheximide | cell reporter, cycloheximide protein synthesis inhibition counterscreen | max response, % | hit rate 12% among 300,000 | AID 2314; in the data active = max response mostly above about 13%, no sharp cut-off; inactive = mostly below about 14%; also: read at 38.3 µM for the half of the compounds with a filed dose; 0% is about no effect
AMA1-RON2 inh – inhibitors of Plasmodium falciparum AMA1-RON2 interaction. AlphaScreen AMA1-biotinylated RON2 peptide binding. Potency, µM (series often up to 58.2 µM), for inactives: top-dose activity change, negative = inhibition, most hits filed as inhibitors. hit rate 0.2% among 360,000;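 also: potency is read from the fitted curve at half-maximal effect; 0% = vehicle wells and -100% = peptide control; nearly all actives have a fitted effect of over 45% in size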
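AMA1 (3D7) with his tag at 25 nM final met compounds first, then biotinylated RON2 peptide at 25 nM; detection used donor plus acceptor beads, 10 µg/mL apiece, read by AlphaScreen after 30 min at room temperature.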
Active calls of the source: *; ! = not active in a repeat. This excerpt belongs to a sample that is enriched for hits. Unless noted, calls follow the shape of the dose curve; as a rule, active = well fitted curve in the direction sought with a large enough effect; inconclusive = small, poorly fitted or top-dose-only effect, or another doubt; inactive = no such curve, though single readings can be large; an effect the other way counts as inactive or inconclusive.

For CC(=O)N1CCC(C(=O)NC2CC(C)(C)Cc3c2cnn3-c2ccc(F)cc2)CC1 (centres undefined) the results were SARS PLP yeast 2%, AmpC no deterg 54%, Shiga inhibitor -9, AmpC inh detg -7%, CHX counter -1 and AMA1-RON2 inh -6%.
CC1(C(=O)NS(=O)(=O)c2ccccc2Cl)CCN1C(=O)CC1CCCC1 (centres undefined) was read as AMA1-RON2 inh -4%.
Cc1ccc(NC(=O)CCSc2ccccc2)c(C)c1 was read as SARS PLP yeast 0%, AmpC no deterg -9%, Shiga inhibitor 55*, AmpC inh detg 3% and CHX counter 24*.
For CS(=O)(=O)c1cnc(-c2ccccc2)nc1Sc1ccc(F)cc1 the results were SARS PLP yeast 0%, AmpC no deterg -10%, Shiga inhibitor 24, AmpC inh detg 5%, CHX counter 13 and AMA1-RON2 inh 4%.
Cc1ccc(-c2noc(C3CCCN(C(=O)c4ccccc4)C3)n2)o1 (centres undefined) was read as SARS PLP yeast 0%, AmpC no deterg 5%, Shiga inhibitor 59*, AmpC inh detg -15%, CHX counter 41* and AMA1-RON2 inh 0%.
COc1ccccc1N1CCN(C(=O)CSc2ncccc2-c2nc3ccccc3[nH]2)CC1 was read as SARS PLP yeast 7%, AmpC no deterg 51%, Shiga inhibitor 14, AmpC inh detg -2%, CHX counter 21* and AMA1-RON2 inh 49%.
For CCC(C)NC(=O)c1cccc(C)c1 (centres undefined) the results were SARS PLP yeast 1%, AmpC no deterg -3%, Shiga inhibitor 2, AmpC inh detg 4%, CHX counter -4 and AMA1-RON2 inh 24%.
`Cc1onc(-c2c(Cl)cccc2Cl)c1C(=O)N[C@@H]1C(=O)N2[C@@H]1SC(C)(C)[C@@H]2C(=O)O` gave SARS PLP yeast 1%, AmpC no deterg 0.1µM*!, Shiga inhibitor 27, AmpC inh detg 0.045µM*, CHX counter -1 and AMA1-RON2 inh 11%.
For CCOC(=O)c1c(-c2ccc(Br)cc2)csc1NC(=O)c1ccc(F)cc1 the results were AmpC inh detg 23%.
O=C(Nc1ccc2c(c1)OCO2)c1c(Cl)nc2sccn12 was read as SARS PLP yeast 3%, AmpC no deterg -20%, Shiga inhibitor 103*, AmpC inh detg inconclusive, CHX counter 25* and AMA1-RON2 inh 12%.
`Cc1ncoc1C(=O)Nc1cccc(Cl)c1C` gave SARS PLP yeast 1%, AmpC no deterg -7%, Shiga inhibitor 15, AmpC inh detg inconclusive, CHX counter 16* and AMA1-RON2 inh -4%.
For CCOC(=O)CSc1nnc(-c2ccc(OC)cc2)n1CC the results were SARS PLP yeast 3%, AmpC no deterg -13%, Shiga inhibitor 6, AmpC inh detg inconclusive, CHX counter -3 and AMA1-RON2 inh -7%.
CCOC(=O)c1c(C)nc(C(Cl)(Cl)Cl)nc1N was read as SARS PLP yeast 0%, AmpC no deterg -19%, Shiga inhibitor 56*, AmpC inh detg 3%, CHX counter 18* and AMA1-RON2 inh 7%.
`CCCCNC(=O)c1ccc(N2CCOCC2)c(NS(=O)(=O)c2ccc(OC)cc2)c1` gave SARS PLP yeast 7%, AmpC no deterg 56%, Shiga inhibitor 9, AmpC inh detg -6%, CHX counter -4 and AMA1-RON2 inh -2%.
For Cc1cc(NCc2ccccc2)n2ncc(-c3ccccc3)c2n1 the results were SARS PLP yeast -7%, AmpC no deterg -39%, Shiga inhibitor 93*, AmpC inh detg -2%, CHX counter 67* and AMA1-RON2 inh 76%.
For Cc1cc(=O)[nH]c(SCCCOc2ccc3c(c2)CCC3)n1 the results were SARS PLP yeast -12%, AmpC no deterg -13%, Shiga inhibitor 1, AmpC inh detg -7%, CHX counter 7 and AMA1-RON2 inh -2%.

From PubChem BioAssay
